Test [1] can be described thus: qHTS assay to identify small molecule agonists of the sonic hedgehog signaling (Shh) pathway (AID 1259368; calls by dose curve;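 further: NIH/3T3-derived 3T3Gli1-Luc cells carrying a stable Gli1-driven firefly luciferase reporter; series mostly up to about 92 µM; nearly all actives have a fitted effect of over 15% in size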). An outline of the steps:
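Stable NIH/3T3 Gli1-Luc reporter clone; 24 hr cpd exposure after a 4 hr settling period; luminescence endpoint.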

Test [2] in a line: qHTS assay to identify small molecule antagonists of the sonic hedgehog signaling (Shh) pathway (AID 1259369; calls by dose curve; further: nearly all actives have a fitted effect of over 45% in size; further: potency means the concentration at half of the fitted maximal effect). An outline of the steps:
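Gli1 transcriptional reporter (firefly Luc) in NIH/3T3 background, conditioned-medium activated. 24hr exposure, luminescence endpoint.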

The target of test [3] is Estrogen receptor beta (Homo sapiens) (UniProt Q92731). The test is described as follows: qHTS assay to identify small molecule agonists of the estrogen receptor beta (ER-beta) signaling pathway (AID 1259377; active means well fitted activation curve with a large enough effect in the signal ratio in the repeat runs, not every such curve was filed as active; the % refers to the signal ratio). An outline of the steps:
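Beta-lactamase reporter readout: fluorescence of LiveBLAzer B/G FRET substrate after 2 h at room temperature, following 16 h compound treatment of ER-beta-UAS-bla HEK293T cells at 37C in 2% charcoal-stripped FBS medium.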

Test [4] has the same target. Briefly: qHTS assay to identify small molecule antagonists of the estrogen receptor beta (ER-beta) signaling pathway (AID 1259378; active means well fitted inhibition curve with a large enough effect in the signal ratio in the repeat runs, not every such curve was filed as active; the % refers to the signal ratio; further: potency means the concentration at half of the fitted maximal effect). The essentials: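 ER-beta-UAS-bla HEK293T cells in 2% charcoal-stripped FBS medium treated with compound plus 1nM final 17-beta-estradiol for 16 hr at 37C. Beta-lactamase reporter read by FRET substrate fluorescence after 2 hours at room temperature.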

The nature of test [5]: qHTS assay to identify small molecule agonists of the androgen receptor (AR) signaling pathway in the presence of an antagonist - cell viability counter screen (AID 1259379). Further: nearly all actives have a fitted effect of over 25% in size. Further: potency means the concentration at half of the fitted maximal effect. The essentials:
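Counter screen for cell viability run in parallel with the AR agonist-mode luciferase assay. MDA-kb2 cells were co-treated with nilutamide (3.0uM final) and compounds, then incubated 16 hr at 37C, and CellTiter-Fluor fluorescence was measured.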

Test [6] in a line: qHTS assay to identify small molecule agonists of the estrogen receptor beta (ER-beta) signaling pathway - cell viability counter screen (AID 1259380). Further: nearly all actives have a fitted effect of over 30% in size. Further: potency means the concentration at half of the fitted maximal effect. An outline of the steps: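 In this qHTS counter screen, HEK293T cells carrying an ER-beta/UAS beta-lactamase reporter, grown in 2% charcoal-stripped FBS, received compound for 16 hr; ATP-based CellTiter-Glo luminescence was then read after 30 min at room temperature.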

Test [7] is described as follows: qHTS assay to identify small molecule antagonists of the estrogen receptor beta (ER-beta) signaling pathway - cell viability counter screen (AID 1259382). Further: series mostly up to about 92 µM; nearly all actives have a fitted effect of over 55% in size. The essentials: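 HEK293T ER-beta-UAS-bla, 2% charcoal-stripped FBS; compounds + 1nM E2 16 hr 37C; CellTiter-Glo luminescence, 30 min RT.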
Test [8] is described as follows: qHTS assay to identify small molecule agonists or antagonists of the thyroid stimulating hormone receptor (TSHR) signaling pathway - wild type cell line counter screen (AID 1259384; calls by dose curve). An outline of the steps:
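Wild-type Hek293 cells, 800/well, 18 h at 37C, then compound with Ro20-1724 for 30 min RT. cAMP by HTRF (cAMP-d2/anti-cAMP cryptate), 1 h RT, fluorescence read. 15 concentrations, triplicates.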

The nature of test [9]: qHTS assay to identify small molecule agonists of the estrogen receptor alpha (ER-alpha) signaling pathway in the presence of an antagonist - cell viability counter screen (AID 1259386).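 Further: cells exposed to compounds for 22 h at 37 °C before the viability read; nearly all actives have a fitted effect of over 30% in size.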 Further: potency means the concentration at half of the fitted maximal effect. An outline of the steps:
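Steps: 5-day stripped-FBS culture; seed and incubate 24hr; add ICI-182,780 (10.0nM final); pin 15-point compound titration; incubate 22hr at 37C; add CellTiter-Fluor at 21hr; read fluorescence.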

Test [10] deals with Progesterone receptor (Homo sapiens) (UniProt P06401). Briefly: qHTS assay to identify small molecule antagonists of the progesterone receptor (PR) signaling pathway (AID 1346795; active means well fitted inhibition curve with a large enough effect in the signal ratio in the repeat runs, not every such curve was filed as active; the % refers to the signal ratio; further: potency means the concentration at half of the fitted maximal effect). An outline of the steps:
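Beta-lactamase reporter, HEK293T PR-UAS-bla line; 2% charcoal-stripped FBS; 6 hr pre-incubation, 37C/5% CO2. Compound + R5020 1 nM final, 16 hr. LiveBLAzer B/G FRET substrate, 2 hr RT; fluorescence intensity read.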

Test [11] is described as follows: qHTS assay to identify small molecule antagonists of the TGF-beta/Smad signaling pathway - cell viability counter screen (AID 1346824). Further: nearly all actives have a fitted effect of over 50% in size. An outline of the steps:
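SBE-bla HEK 293T cells, incubated overnight, then compound plus 0.25 ng/mL TGF-beta1 (stock added) for 5 hr at 37 C. Viability was read in the same wells by CellTiter-Glo luminescence after 30 min at room temperature.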

The nature of test [12]: qHTS assay to identify small molecule agonists of the TGF-beta/Smad signaling pathway - cell viability counter screen (AID 1346829). Further: top concentration of the series differs between compounds; nearly all actives have a fitted effect of over 45% in size. The essentials: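 Same-well cytotoxicity: CellTiter-Glo added after the 2 hr room-temperature beta-lactamase substrate step, luminescence measured 30 min later; cells had 5 hr of compound at 37 C.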
Test [13] is described as follows: qHTS assay to identify small molecule agonists of the TGF-beta/Smad signaling pathway (AID 1346859; active means well fitted activation curve with a large enough effect in the signal ratio in the repeat runs, not every such curve was filed as active; the % refers to the signal ratio; further: series mostly up to about 77 µM). An outline of the steps:
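Read-out: fluorescence at 460 and 530 nm (405 nm excitation) after a 2 hr room-temperature incubation with beta-lactamase FRET substrate. SBE-bla HEK 293T cells had been treated with test compounds for 5 hr at 37 C.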

The target in test [14] is Thyrotropin-releasing hormone receptor (Homo sapiens) (UniProt P34981). The test is described as follows: qHTS assay to identify small molecule antagonists of the thyrotropin-releasing hormone receptor (TRHR) signaling pathway (AID 1346877; active means well fitted inhibition curve with a large enough effect in the repeat runs, not every such curve was filed as active; further: series mostly up to about 51 µM). An outline of the steps: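 Human TRHR in HEK293 cells; inhibition of the intracellular calcium rise triggered by 1 nM TRH was followed by fluorescence over 3 min. Compounds were run at 15 concentrations, three replicates each.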

In test [15] the target is Thyrotropin receptor (Homo sapiens) (UniProt P16473). Briefly: qHTS assay to identify small molecule antagonists of the thyroid stimulating hormone receptor (TSHR) signaling pathway (AID 1259385; calls by dose curve; further: nearly all actives have a fitted effect of over 20% in size). An outline of the steps:
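TSHR-HEK293 cells (800/well) plated 18 h, then compounds with Ro20-1724 and TSH at 1.5 ng/mL final, 30 min at room temperature. cAMP quantified by HTRF (cAMP-d2/anti-cAMP-cryptate, 1 h); 15 concentrations in triplicate.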

Test [16] addresses Progesterone receptor (Homo sapiens) (UniProt P06401). Briefly: qHTS assay to identify small molecule agonists of the progesterone receptor (PR) signaling pathway (AID 1346784; calls by dose curve; further: nearly all actives have a fitted effect of over 30% in size). An outline of the steps: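 HEK 293T PR-UAS-bla reporter cells, 2% charcoal-stripped FBS; 6 hr settle at 37C/5% CO2, compound (DMSO) 16 hr, LiveBLAzer B/G FRET substrate 2 hr RT, fluorescence intensity read.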

Test [17] in a line: qHTS assay to identify small molecule antagonists of the progesterone receptor (PR) signaling pathway - cell viability counter screen (AID 1346798). Further: series mostly up to about 92 µM; nearly all actives have a fitted effect of over 50% in size. The essentials: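 Luminescence readout (CellTiter-Glo, 30 min, RT) of viability in PR-UAS-bla HEK293T cells exposed to compound and R5020 agonist for 16 hr at 37C, 5% CO2; run in the same wells as the beta-lactamase reporter read.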

Test [18] addresses Estrogen receptor (Homo sapiens) (UniProt P03372). The test is described as follows: qHTS assay to identify small molecule agonists of the estrogen receptor alpha (ER-alpha) signaling pathway in the presence of an antagonist (AID 1259383; calls by dose curve; further: top concentration of the series differs between compounds; nearly all actives have a fitted effect of over 15% in size). An outline of the steps:
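ER-alpha agonism measured under antagonist challenge: 10.0nM ICI-182,780 (final) plus compound, 15 concentrations, 22hr, VM7Luc4E2 ERE-luciferase cells. Read by luminescence.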

Test [19] in a line: qHTS assay to identify small molecule agonists of the progesterone receptor (PR) signaling pathway - cell viability counter screen (AID 1346799; calls by dose curve; further: nearly all actives have a fitted effect of over 45% in size). An outline of the steps:
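HEK293T PR-UAS-bla, 3,000 cells/well, 2% charcoal-stripped FBS; 6 h settle, compound 16 h at 37C/5% CO2; LiveBLAzer 2 h RT, then CellTiter-Glo 30 min RT, luminescence read.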

Values joined by “and” are separate entries in the source; they are usually repeats but may differ in a detail not shown here. Identical values can stand only once. Records with an inconclusive call do not appear. A structure can be active in one record and inactive in another. Active and inactive are the calls of the source. Unless noted, the call rests on the fitted dose curve; in most records, active means well fitted curve in the direction sought with a large enough effect in the repeat runs; inconclusive means weak or mixed curves; inactive means no such curve, though single readings can be large; an effect the other way counts as inactive or inconclusive.

Chain of Estrogen receptor beta (Homo sapiens) (Q92731 whole entry, looked up): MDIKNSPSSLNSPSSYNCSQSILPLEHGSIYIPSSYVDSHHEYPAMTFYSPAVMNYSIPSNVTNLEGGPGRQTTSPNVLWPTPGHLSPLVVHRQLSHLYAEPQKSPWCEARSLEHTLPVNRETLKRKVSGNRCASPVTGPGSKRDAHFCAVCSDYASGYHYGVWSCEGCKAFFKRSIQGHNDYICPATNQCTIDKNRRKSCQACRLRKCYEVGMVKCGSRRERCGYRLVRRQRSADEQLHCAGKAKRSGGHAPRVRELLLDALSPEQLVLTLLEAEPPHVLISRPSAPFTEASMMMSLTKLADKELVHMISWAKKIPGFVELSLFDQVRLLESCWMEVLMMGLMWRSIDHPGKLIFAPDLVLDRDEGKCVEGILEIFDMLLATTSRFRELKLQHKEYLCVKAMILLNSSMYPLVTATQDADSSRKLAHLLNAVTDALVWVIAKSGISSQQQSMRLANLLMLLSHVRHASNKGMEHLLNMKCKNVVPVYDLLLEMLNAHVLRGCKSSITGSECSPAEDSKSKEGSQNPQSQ
Chain of Thyrotropin receptor (Homo sapiens) (P16473 whole entry, looked up): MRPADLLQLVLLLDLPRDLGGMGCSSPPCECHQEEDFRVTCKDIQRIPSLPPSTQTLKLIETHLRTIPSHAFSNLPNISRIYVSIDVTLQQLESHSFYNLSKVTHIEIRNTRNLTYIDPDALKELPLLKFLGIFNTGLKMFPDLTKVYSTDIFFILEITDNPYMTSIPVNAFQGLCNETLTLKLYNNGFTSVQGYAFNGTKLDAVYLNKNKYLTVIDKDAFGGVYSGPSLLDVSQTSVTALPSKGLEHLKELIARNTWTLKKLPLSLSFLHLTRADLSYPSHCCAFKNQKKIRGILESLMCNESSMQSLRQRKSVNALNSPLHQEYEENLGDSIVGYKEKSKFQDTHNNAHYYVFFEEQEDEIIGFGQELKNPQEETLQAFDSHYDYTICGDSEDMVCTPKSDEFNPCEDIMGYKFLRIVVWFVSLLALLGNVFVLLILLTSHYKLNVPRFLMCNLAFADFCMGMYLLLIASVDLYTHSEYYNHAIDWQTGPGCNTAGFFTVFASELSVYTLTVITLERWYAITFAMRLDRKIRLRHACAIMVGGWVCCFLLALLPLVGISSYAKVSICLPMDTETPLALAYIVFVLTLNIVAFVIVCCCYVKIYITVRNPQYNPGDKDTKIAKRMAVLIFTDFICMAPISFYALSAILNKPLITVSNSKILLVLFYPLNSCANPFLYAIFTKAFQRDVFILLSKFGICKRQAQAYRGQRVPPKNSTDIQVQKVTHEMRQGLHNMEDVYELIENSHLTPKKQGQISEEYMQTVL
Chain of Thyrotropin-releasing hormone receptor (Homo sapiens) (P34981 whole entry, looked up): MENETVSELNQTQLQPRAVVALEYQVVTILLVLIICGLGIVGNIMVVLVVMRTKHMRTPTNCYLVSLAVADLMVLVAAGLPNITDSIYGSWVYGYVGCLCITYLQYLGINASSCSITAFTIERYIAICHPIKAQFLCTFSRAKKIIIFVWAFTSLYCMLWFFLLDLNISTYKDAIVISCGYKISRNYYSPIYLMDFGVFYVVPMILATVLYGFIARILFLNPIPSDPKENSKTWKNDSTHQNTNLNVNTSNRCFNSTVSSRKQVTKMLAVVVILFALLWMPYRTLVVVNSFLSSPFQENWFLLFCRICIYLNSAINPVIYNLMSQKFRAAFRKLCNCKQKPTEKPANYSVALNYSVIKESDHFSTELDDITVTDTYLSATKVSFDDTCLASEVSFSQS
Chain of Estrogen receptor (Homo sapiens) (P03372 whole entry, looked up): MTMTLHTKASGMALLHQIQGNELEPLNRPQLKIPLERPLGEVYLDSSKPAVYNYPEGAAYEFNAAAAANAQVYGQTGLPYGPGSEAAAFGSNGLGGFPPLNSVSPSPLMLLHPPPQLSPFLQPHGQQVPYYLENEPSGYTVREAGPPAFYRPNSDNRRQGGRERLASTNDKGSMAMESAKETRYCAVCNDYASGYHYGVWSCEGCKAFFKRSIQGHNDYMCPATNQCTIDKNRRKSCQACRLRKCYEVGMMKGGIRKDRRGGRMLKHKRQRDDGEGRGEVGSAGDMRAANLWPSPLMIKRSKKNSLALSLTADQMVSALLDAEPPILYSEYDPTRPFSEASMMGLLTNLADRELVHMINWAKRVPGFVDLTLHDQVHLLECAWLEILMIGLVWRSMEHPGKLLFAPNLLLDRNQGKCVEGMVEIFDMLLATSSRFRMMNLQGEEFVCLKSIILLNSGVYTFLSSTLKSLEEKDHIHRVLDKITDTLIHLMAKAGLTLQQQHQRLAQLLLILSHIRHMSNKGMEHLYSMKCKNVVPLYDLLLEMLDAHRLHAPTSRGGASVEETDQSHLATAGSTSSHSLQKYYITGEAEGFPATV
Chain of Progesterone receptor (Homo sapiens) (P06401 whole entry, looked up): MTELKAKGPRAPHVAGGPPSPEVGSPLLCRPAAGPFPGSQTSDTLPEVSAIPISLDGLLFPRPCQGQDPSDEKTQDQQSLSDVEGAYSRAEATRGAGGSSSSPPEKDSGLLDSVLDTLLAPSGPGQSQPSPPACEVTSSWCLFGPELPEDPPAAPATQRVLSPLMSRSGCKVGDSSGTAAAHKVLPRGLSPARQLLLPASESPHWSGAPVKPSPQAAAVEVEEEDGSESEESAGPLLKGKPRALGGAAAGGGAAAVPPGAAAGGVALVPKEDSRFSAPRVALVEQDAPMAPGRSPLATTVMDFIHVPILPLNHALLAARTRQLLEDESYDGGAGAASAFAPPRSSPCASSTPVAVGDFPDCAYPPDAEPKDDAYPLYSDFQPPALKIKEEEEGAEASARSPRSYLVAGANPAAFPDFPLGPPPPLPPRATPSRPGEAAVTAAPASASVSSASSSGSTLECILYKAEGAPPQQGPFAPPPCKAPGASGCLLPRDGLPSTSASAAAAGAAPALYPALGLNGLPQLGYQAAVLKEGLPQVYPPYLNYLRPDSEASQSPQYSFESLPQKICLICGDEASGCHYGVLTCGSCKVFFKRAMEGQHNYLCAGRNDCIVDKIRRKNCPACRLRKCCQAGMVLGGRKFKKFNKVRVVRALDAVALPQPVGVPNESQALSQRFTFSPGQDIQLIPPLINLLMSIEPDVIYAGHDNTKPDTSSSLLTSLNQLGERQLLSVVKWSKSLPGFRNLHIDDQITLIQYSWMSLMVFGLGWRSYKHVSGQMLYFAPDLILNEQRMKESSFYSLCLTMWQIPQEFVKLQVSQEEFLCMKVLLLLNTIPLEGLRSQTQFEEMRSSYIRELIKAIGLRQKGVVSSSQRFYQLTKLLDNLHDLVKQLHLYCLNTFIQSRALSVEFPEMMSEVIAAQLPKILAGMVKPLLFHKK

As to `COc1cccc2c1C(=O)c1c(O)c3c(c(O)c1C2=O)C[C@@](O)(C(=O)CO)C[C@@H]3O[C@H]1C[C@H](N)[C@H](O)[C@H](C)O1`, the Potency entry in test [1], in [3], in test [7], in test [11], in [12] and in test [14] was “inactive” throughout. For the same molecule, the Potency in [2] was 38.5 nM (active) and 531 nM (active); in test [4] it was 1.93 µM (active) and 11.9 µM (active); in test [5], 15.3 µM (active) and 11.9 µM (active); in test [6], “inactive and 473 nM (active)”; in [9], 24.3 µM (active) and 29.8 µM (active); in test [10], 2.73 µM (active) and 9.44 µM (active). Further, the outcome in test [8] and in [13] was inactive.

In the case of `COc1c(Cl)c(Cl)c(Cl)c(Cl)c1Cl`, the Potency entry in test [1], in test [2], in [3], in test [4], in test [5] and in test [6] was “inactive” each time. For the same molecule, the Potency result in test [15], in [9], in test [16], in test [10], in test [17] and in test [11] was “inactive” each time. The Potency result in [12] and in test [14] was “inactive” in each case. Further, the outcome in test [8] and in test [13] was inactive.

Take `CCCCC(CC)COC(=O)c1ccc(N(C)C)cc1` (centres undefined): the Potency result in test [1], in [2], in [3], in [4], in test [5] and in test [6] was “inactive” throughout. Besides, the Potency result in test [7], in test [18], in [15], in [9], in test [16] and in test [10] was “inactive” throughout. The Potency entry in [17], in test [19], in test [11] and in test [12] was “inactive” in each case. In addition, the call in test [8] and in test [13] was inactive.

As to `CC(C)CC(C)(O)C#CC(C)(O)CC(C)C` (centres undefined), the Potency result in test [1], in [3], in test [4], in test [5], in test [6] and in test [7] was “inactive” in each case. The Potency entry in [15], in test [9], in test [16], in test [10], in test [11] and in test [12] was “inactive” each time. In test [14], the Potency entry is “inactive”. The Potency in test [2] is 9.49 µM (active) and inactive. Also, the outcome in test [8] and in test [13] was inactive.

As for `NC=O`, the Potency result in test [1], in test [2], in test [3], in test [4], in test [5] and in test [6] was “inactive” each time. For the same molecule, the Potency entry in [9], in [16], in test [10], in [19], in [11] and in test [12] was “inactive” in each case. Moreover, the molecule was classed as inactive in test [13].

Consider `O=[N+]([O-])c1ccc2c(c1)Cc1ccccc1-2`, for which the Potency entry in test [1], in test [2], in test [3], in test [4], in test [5] and in test [6] was “inactive” in each case. Also, the Potency entry in test [7], in test [18], in [15], in [9], in test [16] and in test [19] was “inactive” in each case. Further, the Potency result in [11] and in test [12] was “inactive” each time. In addition, the molecule was classed as inactive in [8] and in test [13].

As to `O=c1oc(=O)c2cc3c(=O)oc(=O)c3cc12`, the Potency result in [1], in test [2], in [3], in test [4], in test [5] and in test [6] was “inactive” in each case. Besides, the Potency entry in [7], in test [9], in test [16], in test [10], in test [17] and in [19] was “inactive” in each case. Also, the Potency result in test [11], in test [12] and in test [14] was “inactive” in each case. Further, the call in test [13] was inactive.

(Values after PubChem BioAssay (Tox21).)
